Results on 40 compounds are retold here after PubChem BioAssay (NCATS).

Inconclusive results are not listed. Where a call stands in place of a potency, no number is given. Calls of active or inactive are those of the source. The call rests on the fitted dose curve; in most records, active means well fitted inhibition curve with a large enough effect; inconclusive means small, poorly fitted or top-dose-only effect; inactive means flat fitted curve, though single readings scatter.
Potency means the concentration at half of the fitted maximal effect.

For this experiment, the system named is Zika virus NS2B-NS3 protease. Nature of the experiment: Primary screen GU AMC qHTS for Zika virus inhibitors (AID 1347154). Further: nearly all actives have a fitted effect of over 70% in size. The note with it: Zika NS2B-NS3 unlinked protease, AMC fluorogenic substrate; series mostly up to 54.1 µM. In short, it runs like this:
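Fluorogenic AMC-substrate cleavage by noncovalent NS2B-NS3 protease complex (25 nM, pH 8.0 Tris buffer with Tween 20) followed for 15 minutes at room temperature (~20% conversion). Percent inhibition from ex340/em450 signal change, fitted by 4-parameter Hill equation.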
`CN(C)CCC[C@@]1(c2ccc(F)cc2)OCc2cc(C#N)ccc21`: the Potency result was “inactive”.

With `CN(C)CCOC(c1ccc(Cl)cc1)c1ccccn1` (stereo not given), the Potency entry was “inactive”.

For `O=C(Nc1cccc(C2=NCCN2)c1)Nc1cccc(C2=NCCN2)c1`, the Potency result was “inactive”.

In the case of `Oc1c(Cl)cc(Cl)c(Cl)c1Cc1c(O)c(Cl)cc(Cl)c1Cl`, the Potency is 7.94 µM (active).

For `O=C(O)Cc1csc(-c2ccc(Cl)cc2)n1`, the Potency entry was “inactive”.

`CN1CCC[C@@H]1CCO[C@](C)(c1ccccc1)c1ccc(Cl)cc1`: the Potency entry was “inactive”.

`CCC(C(=O)OCCOCCN(CC)CC)c1ccccc1` (stereo not given): the Potency result is “inactive”.

Regarding `C/C=C/c1ccc(O)c(OC)c1`, the Potency entry was “inactive”.

On to `Cc1ccc(S(=O)(=O)NC(=O)NC2CCCC2)cc1`, for which the Potency entry was “inactive”.

`CCCCCCCCCCCCSCCOCCO`: the Potency result was “inactive”.

For `O=C(O)CCNC(=O)c1ccccc1`, the Potency result was “inactive”.

`CCc1oc2ccccc2c1C(=O)c1cc(I)c(O)c(I)c1`: the Potency is 28.7 µM (active).

Regarding `CC[N+](C)(CC)CCOC(=O)C(O)(c1ccccc1)C1CCCCC1` (stereo not given), the Potency entry is “inactive”.

On to `O=C1C(CCS(=O)c2ccccc2)C(=O)N(c2ccccc2)N1c1ccccc1` (stereo not given), for which the Potency result was “inactive”.

`C=C[C@H]1CN2CC[C@H]1C[C@H]2[C@H](O)c1ccnc2ccc(OC)cc12`: the Potency result is “inactive”.

Regarding `Cc1ccccc1OCC(O)CO` (stereo not given), the Potency result is “inactive”.

Regarding `NCc1ccccc1Sc1ccccc1CO`, the Potency result is “inactive”.

As to `O=C(N/N=C/c1ccc([N+](=O)[O-])o1)c1ccc(O)cc1`, the Potency result was “inactive”.

In the case of `CC(C)NCC(O)c1ccc2ccccc2c1` (stereo not given), the Potency result was “inactive”.

For the compound `CN1CCN(C2=Nc3ccccc3Sc3ccc(Cl)cc32)CC1`, the Potency entry is “inactive”.

Take `CC(CNC1CCCCC1)OC(=O)c1ccccc1` (stereo not given): the Potency result was “inactive”.

`CCCCNc1ccc(C(=O)OCCOCCOCCOCCOCCOCCOCCOCCOCCOC)cc1`: the Potency entry was “inactive”.

`O=C(c1ccc(F)cc1)C1CCN(CCn2c(=S)[nH]c3ccccc3c2=O)CC1`: the Potency result was “inactive”.

Take `COc1ccc(-c2cc(C(F)F)nn2-c2ccc(S(N)(=O)=O)cc2)cc1F`: the Potency entry was “inactive”.

With `Cl/C(=C\n1cncn1)c1ccc(Cl)cc1Cl`, the Potency entry is “inactive”.

Regarding `CCCCCCCCCCCCCC[N+](C)(C)Cc1ccccc1`, the Potency entry is “inactive”.

On to `CCCCOC(=O)CC(CC(=O)OCCCC)(OC(C)=O)C(=O)OCCCC`, for which the Potency entry is “inactive”.

As to `CC(=O)Oc1ccc(C)cc1`, the Potency entry is “inactive”.

As for `OC(C#CCN1CCCC1)(c1ccccc1)c1ccccc1`, the Potency entry is “inactive”.

Take `CC(=O)O[C@]1(C(C)=O)CC[C@H]2[C@@H]3C=C(C)C4=CC(=O)CC[C@]4(C)[C@H]3CC[C@@]21C`: the Potency entry is “inactive”.

Consider `Nc1ccc(S(=O)(=O)NCc2ccccc2)cc1`, for which the Potency entry is “inactive”.

Take `CCNC(=O)NCc1cccc(Cl)c1`: the Potency result was “inactive”.

On to `CC(C)(Cc1c[nH]c2ccccc12)NCC(O)COc1ccccc1C#N` (stereo not given), for which the Potency entry is “inactive”.

Regarding `CN(CCCN1c2ccccc2CCc2ccccc21)CC(=O)c1ccc(Cl)cc1`, the Potency entry is “inactive”.

`O=C1[C@H](CC[C@H](O)c2ccc(F)cc2)[C@@H](c2ccc(O)cc2)N1c1ccc(F)cc1`: the Potency result is “inactive”.

Consider `CCCCCCCC/C=C\CCCCCCCCN`, for which the Potency result is “inactive”.

Regarding `NS(=O)(=O)c1ccc(Cl)c(S(N)(=O)=O)c1`, the Potency result was “inactive”.

On to `CC1=C(C(=O)O)N2C(=O)[C@@H](NC(=O)[C@H](N)c3ccccc3)[C@H]2SC1`, for which the Potency entry was “inactive”.

Turning to `CC(=O)O[C@]1(C(C)=O)CC[C@H]2[C@@H]3C=C(Cl)C4=CC(=O)CC[C@]4(C)[C@H]3CC[C@@]21C`, the Potency result was “inactive”.

As for `O=C1OC2(c3ccccc31)c1cc(Br)c(O)c(Br)c1Oc1c2cc(Br)c(O)c1Br`, the Potency result is “inactive”.
